Screens (PubChem BioAssay)
Hits are enriched below; roughly 1.6% of the tested compounds scored in any of these assays.
KCNQ2 inh = KCNQ2 (rat) channel inhibition; O88943; CHO-K1 KCNQ2, FluxOR thallium flux, 20 min; hits give low values; B-score at 10 µM; hit rate 1.1% among 310,000;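 active = fluorescence ratio B-score at most minus 3 library SDs, with starting brightness B-score within 2 library SDs, cut at about -5.5 in these data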
KCNQ2 enhance = potentiators of rat KCNQ2 potassium channel; O88943; B-score at 10 µM; CHO-K1 KCNQ2, FluxOR thallium flux fluorescence; hits give high values; AID 2239; hit rate 0.54% among 310,000;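 active = fluorescence ratio B-score at least 3 SD of library B-scores, with initial fluorescence B-score within 3 of them, cut at about 5.3 in these data; same plate scores as AID 2156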;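 note: B-score of peak minus minimum over baseline fluorescence ratio after K+ and Tl+ stimulus; positive B-score means potentiation of KCNQ2 with more thallium influx and brighter signal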
Kir21 conf inh = confirmation of mouse Kir2.1 potassium channel inhibitors | shares compounds with KCNQ2 enhance | Kir2.1-expressing cells, FluxOR thallium flux fluorescence; hits give low values | Tl flux remaining, % of negative control (hits give low values), % at 10 µM | hit rate 41% among 2,300;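 active = Primary-screen hit whose thallium flux fell at least 3 control SD below untreated wells in both duplicates, with normal baseline fluorescence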
Target sequence (P35561 whole entry, looked up): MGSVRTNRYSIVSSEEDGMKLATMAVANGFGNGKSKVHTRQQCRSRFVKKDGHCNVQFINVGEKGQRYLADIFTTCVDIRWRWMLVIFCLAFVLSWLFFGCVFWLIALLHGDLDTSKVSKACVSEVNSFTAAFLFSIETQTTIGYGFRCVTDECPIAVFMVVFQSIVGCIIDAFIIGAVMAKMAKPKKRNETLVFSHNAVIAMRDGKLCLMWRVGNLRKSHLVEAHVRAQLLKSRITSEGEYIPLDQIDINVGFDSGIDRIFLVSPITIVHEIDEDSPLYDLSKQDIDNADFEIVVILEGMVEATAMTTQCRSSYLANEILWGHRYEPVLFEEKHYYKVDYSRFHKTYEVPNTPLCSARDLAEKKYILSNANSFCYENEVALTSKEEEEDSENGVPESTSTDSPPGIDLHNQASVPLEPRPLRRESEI
HEK293 ctr = parental HEK293 activity in Kir2.1 inhibitor counter-screen; FluxOR signal as % of negative control (100 = no effect), % at 10 µM; shares compounds with KCNQ2 enhance; hit rate 19% among 2,300; parental HEK293 cells, FluxOR thallium flux fluorescence; 0% = unstimulated blank wells;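 active = dye signal at least 3 control SD above or below untreated wells in both duplicates, raw fluorescence within 3, either direction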;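 note: percent is based on the flux ratio of peak minus minimum fluorescence over baseline F0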
CHO-K1 Tl ctr = alters thallium flux in parental CHO-K1 cells, KCNQ2 counter-screen; shares compounds with KCNQ2 enhance; FluxOR thallium flux fluorescence; zero = vehicle mean+3SD, 100% = vehicle-minus-blank window; activity increase over 3SD of controls, % at 10 µM; hit rate 43% among 1,200;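 active = signal rise of at least 3 SD above the untreated control mean, in both duplicate wells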;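 note: counter screen of KCNQ2 potentiator hits so any rise reflects channel-independent effects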
KCNQ1 sel pot = tests whether KCNQ2 potentiators also act on human KCNQ1; hit rate 28% among 1,200; AID 2283; activation over 3SD threshold, % at 10 µM; shares compounds with KCNQ2 enhance; CHO KCNQ1 stable, FluxOR thallium flux fluorescence; beyond 3SD, as % of vehicle-control signal;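 active = fluorescence ratio rise of at least 3 SD of vehicle wells above their mean, in both replicate wells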
KCNQ2 pot confirm = confirmation of rat KCNQ2 potassium channel potentiators. shares compounds with KCNQ2 enhance. CHO-KCNQ2 cells, FluxOR thallium flux fluorescence. potentiation, less the hit threshold, % at 10 µM. hit rate 68% among 1,200. AID 2287;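 active = fluorescence ratio rising 3 SD or more over the vehicle control mean in both replicates, plus primary screen hit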;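 note: peak minus minimum thallium fluorescence divided by baseline after K/Tl stimulus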
Kir21 spec = mouse Kir2.1 off-target activity of KCNQ2 potentiators | shares compounds with KCNQ2 enhance | HEK293 Kir2.1, FluxOR thallium flux fluorescence | activity over 3SD threshold, % at 10 µM | hit rate 2% among 1,200;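 active = fluorescence ratio rise of at least 3 SD above the vehicle-control mean, seen in both replicates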
KCNQ2 W236L MoA = potentiates the retigabine-insensitive rat KCNQ2 W236L mutant channel; shares compounds with KCNQ2 enhance; CHO KCNQ2-W236L, automated patch clamp current; current increase over 3SD of negative controls (%), hits give high values, % at 25 µM; hit rate 10% among 940; AID 2558;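 active = current increase at least 3 SD of the untreated controls above them in both duplicate recordings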
Of the large screens only hits and unclear results are named; the others gave an inactive call (follow-up assays come after a bar, where shown).

O=c1cc(CN2CCN(C/C=C/c3ccccc3)CC2)c2cc(O)c(-c3ccccc3)cc2o1	none
O=C(CC12CC3CC(CC(C3)C1)C2)Nc1c(F)cccc1F	KCNQ2 enhance 9.96 | Kir21 conf inh inactive | HEK293 ctr inactive | CHO-K1 Tl ctr inactive | KCNQ1 sel pot inactive | KCNQ2 pot confirm 33.1 | Kir21 spec inactive | KCNQ2 W236L MoA inactive
COc1ccc(C[C@H]2CN3C(=NC[C@@H]3Cc3ccccc3)N2CCNC(=O)CCC2CCCCC2)cc1	none (no result: KCNQ2 enhance) | Kir21 conf inh 40% | HEK293 ctr inactive
O=C(COc1ccccc1CNCc1ccccc1)Nc1ccccc1	none (no result: KCNQ2 enhance) | Kir21 conf inh 35% | HEK293 ctr inactive
Cc1ccc2c(c1)c1c(n2CC(O)CNC2CCCCC2)CCCC1 (configuration not stated)	none (no result: KCNQ2 enhance) | Kir21 conf inh 51% | HEK293 ctr inactive
O=C(NC(=S)Nc1cccc(Cl)c1N1CCCCC1)c1ccco1	KCNQ2 enhance 8.3 | Kir21 conf inh inactive | HEK293 ctr inactive | CHO-K1 Tl ctr 44 | KCNQ1 sel pot inactive | KCNQ2 pot confirm 6.2 | Kir21 spec inactive | KCNQ2 W236L MoA inactive
CCCc1nnc(NC(=O)c2nc(S(=O)(=O)Cc3ccc(C)cc3)ncc2Cl)s1	KCNQ2 enhance 10 | CHO-K1 Tl ctr inactive | KCNQ1 sel pot inactive | KCNQ2 pot confirm 55 | Kir21 spec inactive | KCNQ2 W236L MoA 25%
O=C(NCCc1nnc2ccc(NCc3cccnc3)nn12)c1ccccc1F	none
O=C(N1CCOCC1)N(CCN1CCOCC1)Cc1cccc2ccccc12	none (no result: KCNQ2 enhance)
CC1CCCN(S(=O)(=O)c2cc3c4c(c2)C(C)C(=O)N4CCC3)C1 (configuration not stated)	none (no result: KCNQ2 enhance)
CC1=CC(C)(C)N(C(=O)CSc2nnc(C)s2)c2ccc(C)cc21	none (no result: KCNQ2 enhance) | Kir21 conf inh 70.5% | HEK293 ctr inactive
CC(C)(C)c1ccc(OCCC(=O)NCC(c2cccs2)N2CCOCC2)cc1 (configuration not stated)	KCNQ2 enhance 7.04 | CHO-K1 Tl ctr inactive | KCNQ1 sel pot 123.2 | KCNQ2 pot confirm 19.1 | Kir21 spec inactive | KCNQ2 W236L MoA inactive
CCCc1sc(N/N=C/c2ccccn2)nc1-c1ccc(F)cc1	KCNQ2 enhance 5.76 | Kir21 conf inh inactive | HEK293 ctr inactive | CHO-K1 Tl ctr inactive | KCNQ1 sel pot 11.8 | KCNQ2 pot confirm inactive | Kir21 spec inactive
COc1ccc(NC(=O)C(=O)N/N=C(\C)CC(=O)Nc2cc(C)ccn2)c(OC)c1	none
Cc1cc(C)c(OC2(c3ccccc3)OC(=O)c3ccccc32)c(C)c1 (configuration not stated)	none (no result: KCNQ2 enhance)
C=CCOc1ccc(/C=N/N2C(=O)C(CC(=O)Nc3ccc(F)cc3F)SC2=NC)cc1 (configuration not stated)	none
Cc1ccc(C(=O)C(OC(=O)CN2C(=O)c3ccccc3C2=O)c2ccccc2)cc1C (configuration not stated)	KCNQ2 enhance 7.5 | Kir21 conf inh inactive | HEK293 ctr inactive | CHO-K1 Tl ctr inactive | KCNQ1 sel pot inactive | KCNQ2 pot confirm inactive | Kir21 spec inactive | KCNQ2 W236L MoA inactive
O=C(/C=C/c1ccc([N+](=O)[O-])cc1)/C=C/c1ccco1	KCNQ2 inh -6.1 | Kir21 conf inh inactive | HEK293 ctr inactive
O=C(COC(=O)c1ccccc1C(=O)c1ccc(Cl)cc1)NCC1CCCO1 (configuration not stated)	none
COc1ccccc1COCC(O)CNCCc1ccc(C(F)(F)F)cc1 (configuration not stated)	none (no result: KCNQ2 enhance)
CCCc1nc2oc3c(NCCN(C)C)ncnc3c2c2c1CCCC2	KCNQ2 enhance 5.4 | Kir21 conf inh inactive | HEK293 ctr inactive | CHO-K1 Tl ctr inactive | KCNQ1 sel pot inactive | KCNQ2 pot confirm 51 | Kir21 spec inactive | KCNQ2 W236L MoA inactive
CS(=O)(=O)ON=C1CCN(S(=O)(=O)c2ccccc2)CC1	none
CC(NC(=O)CCc1ccccc1)c1ccc2c(c1)OCO2 (configuration not stated)	KCNQ2 enhance 8.5 | Kir21 conf inh inactive | HEK293 ctr inactive | CHO-K1 Tl ctr inactive | KCNQ1 sel pot inactive | KCNQ2 pot confirm 45 | Kir21 spec inactive | KCNQ2 W236L MoA inactive
N#Cc1cccc(CN2CCC(=O)N([C@H](CO)Cc3ccccc3)CC2)c1	none
Cc1cc(N/N=C/c2cccc([N+](=O)[O-])c2)nc(-n2nc(C)cc2C)n1	none
CCSC1=C(C#N)C(c2cccs2)C(C(=O)OC)=C(C)N1 (configuration not stated)	none
CCOc1ccc(-n2c(=O)c3sccc3n(CC(=O)NCCc3ccc(OC)c(OC)c3)c2=O)cc1	none (no result: KCNQ2 enhance)
c1ccc(CNc2c3ccccc3nc3ccccc23)cc1	none | Kir21 conf inh 24% | HEK293 ctr inactive
O=C(NC1CCCCC1)C(c1ccc(F)cc1)N(C(=O)c1csnn1)C1CC1 (configuration not stated)	none (no result: KCNQ2 enhance)
Cc1cccc(C(=O)NNC(=O)C(=O)NC(C)(C)C)c1	none
CCn1nnc(NC(=O)C(c2ccccc2)c2ccccc2)n1	none (no result: KCNQ2 enhance)
O=C(CSc1nnc(-c2ccccn2)o1)Nc1ccccc1Cl	none
COc1ccc(-c2cc(-c3ccc(C)cc3)n[nH]2)c(O)c1	KCNQ2 enhance 7.05 | Kir21 conf inh inactive | HEK293 ctr inactive | CHO-K1 Tl ctr 16.2 | KCNQ1 sel pot inactive | KCNQ2 pot confirm inactive | Kir21 spec inactive
N/C(=N\OC(=O)CC1CCCCC1)c1ccc([N+](=O)[O-])cc1	none (no result: KCNQ2 enhance)
COc1ccc(C(=O)N(CCc2ccccc2)Cc2cccs2)c(OC)c1	none (no result: KCNQ2 enhance)
C=CCn1c(COc2ccccc2)nnc1SCc1ccc(C#N)cc1	none (no result: KCNQ2 enhance) | Kir21 conf inh 45.0% | HEK293 ctr 69.0%
O=C(N/N=C/c1ccccn1)c1cccs1	none (no result: KCNQ2 enhance)
